According to PubChem BioAssay AID2732 (Emory University Molecular Libraries Screening Center, 2010):
Among all 220,000 compounds or so, about 8,200 (3.7%) were called active. Many of the other results were omitted from the sample, so actives are more common in it than they were. Unmarked numbers belong to inactive results.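 Rule for the calls: active = compounds that reduced the stress-induced luciferase reporter signal by more than about 70% of percent inhibition (limit read from the data); inactive = the rest.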 Residues, ends and D or L forms follow the SMILES beside them. *: point of attachment. Bz = O=C(c1ccccc1)*

experiment: blockers of ER-stress CHOP reporter expression – cell-based, unfolded protein response, luciferase reporter, primary screen (AID 2732); settings: CHO-K1 CHOP-promoter luciferase, tunicamycin-induced, 15-18 h; at 10 µM; hits give high values;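 note: 0% = tunicamycin plus vehicle and 100% = wells without tunicamycin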

SMILES	inhibition
NC(=O)C1=C[C@@H](c2csc3ccccc23)C[C@@H](OCc2ccc(CO)cc2)O1	36.3%
CCOC(=O)N1CCN(C(=O)c2ccc3c(c2)N(Cc2ccc(C)cc2)CCS3)CC1	76.8% (active)
O=C(Nc1ccc2c(c1)CCC2)c1cccc(S(=O)(=O)Nc2ccccc2Cl)c1	33.4%
Oc1c(Cl)cc(Cl)c(Cl)c1Cc1c(O)c(Cl)cc(Cl)c1Cl	93.3% (active)
Cc1c(C(=O)N(Cc2ccccc2)Cc2cccnc2)cnn1-c1ccc(F)cc1	0%
C/C(CC(C)C)=N\Oc1nc(C)cc(C)n1	-11.9%
CCN(CC)C(=O)CC(c1ccc2c(c1)OCO2)c1c(OC)cc(OC)c2c(-c3ccccc3)cc(=O)oc12 (stereo unspecified)	9.26%
Cn1c(S(=O)(=O)O)nc2ccccc21	10.4%
O=C1/C(=C/c2ccc3c(c2)OCO3)CCC/C1=C\c1ccc2c(c1)OCO2	10.8%
Cn1nc(C(F)(F)F)cc1C(=O)O	13.6%
Cc1ccc(-c2noc(CSc3nnnn3-c3ccccc3)n2)cc1	70.7% (active)
NS(=O)(=O)c1ccc(NC2=CC(c3ccc(F)cc3)N(c3ccc(S(N)(=O)=O)cc3)C2=O)cc1 (stereo unspecified)	-15.2%
Nc1nc(NC(=O)/C=C/c2ccc(F)cc2)nn1-c1ccccc1	18.8%
Cc1ccc(/C=N/NC(=S)NC2CCCCC2)o1	2.92%
O=C(CCN1C(=O)c2ccccc2C1=O)NCCCn1ccnc1	-1.9%
CCCCOc1ccc(CON(C(C)=O)C(C)=O)cc1Cl	10.1%
Cc1ccc(-n2c(SCC(=O)Nc3ccc4c(c3)OCO4)nnc2-c2ccoc2C)cc1	79.8% (active)
COc1ccc(-c2nc(CS(=O)CC(=O)NCc3ccccn3)c(C)o2)cc1 (stereo unspecified)	7.53%
COc1cccc(OC)c1C(=O)Nc1ccc(N2CCCCC2)cc1	15.2%
CCOc1ccc(-c2n[nH]c(C)c2-c2ccccn2)c(O)c1	9.43%
Cc1ccc(N2CCN(S(=O)(=O)c3ccc(F)cc3)CC2)c(C)c1	47.5%
CCC(C(=O)OCC(=O)Nc1ccccc1-c1ccccc1)c1ccccc1 (stereo unspecified)	6.12%
CCCN(CCC)c1ccc(C(O)c2nnc(-c3ccccc3)o2)cc1 (stereo unspecified)	91.7% (active)
COc1ccc(OC)c(-n2c(-c3ccn[nH]3)n[nH]c2=S)c1	12.3%
Cc1ccc(S(=O)(=O)N2CCN(Cc3cccc(C)c3O)CC2)cc1	83% (active)
NC1=NC[C@@H](Cc2ccc(O)cc2)N1CC1CCCCC1	-9.28%

SMILES	inhibition
CC(Oc1ccc(Cl)cc1)C(=O)OCC(=O)Nc1ncc(Cl)cc1Cl (stereo unspecified)	2.69%
COc1cc(/C=C2/C(=O)ON=C2C)ccc1OCc1cccc(F)c1	104% (active)
O=C(CN1CCN(Cc2ccc(F)cc2Cl)C1=O)NCc1cccs1	5.73%
Cc1ccc(Cn2c(SCC(=O)N/N=C/c3ccccc3OCC(=O)O)nc3ccccc32)cc1	19.7%
O=C(O)COCC(=O)NCc1csc2ccc(Cl)cc12	1.58%
CCc1c(C)nc2c(-c3ccccc3)c(C)nn2c1Nc1ccc(NC(C)=O)cc1	17.3%
FC(F)(F)c1ccnc(Oc2ccc(C3=NCCS3)cc2)c1	1.85%
O=C(NCc1cccnc1)C(=O)Nc1nc(-c2ccccc2)cs1	16.9%
O=C(C[n+]1ccc2c(c1)nnn2-c1ccccc1)c1ccc(Cl)cc1	34.6%
Nc1nc(CC(=O)CSc2ccc(Cl)cc2)nc(Nc2ccc(F)cc2)n1	81.9% (active)
COC(=O)CNS(=O)(=O)c1ccc(OC)cc1	3.65%
Nc1scc[n+]1Cc1cccc2cccnc12	12%
CC(C)Cn1c(CN(Cc2ccccc2)Cc2ccccc2)nc2c1c(=O)n(C)c(=O)n2C	95% (active)
O=C(NC(Cc1ccccc1)C(=O)N1CCCC1C(=O)O)c1ccccc1 (stereo not drawn) (Bz-Phe-Pro-OH; configuration not given here)	-0.39%
Cn1cnc([N+](=O)[O-])c1Sc1n[nH]c(N)n1	-10.3%
CSCCC(NS(=O)(=O)c1ccc2c(c1)oc(=O)n2C)C(=O)NCc1ccccc1 (stereo unspecified)	18.5%
Cn1cccc1/C=C1\SC(=S)N(NC(=O)c2ccc(Cl)cc2)C1=O	20.4%
COc1ccccc1/C=C/C=N/NC(=O)CN1CCN(Cc2ccccc2)CC1	24.4%
CCc1ccc2nc3sc(C(=O)Nc4nnc(CC)s4)c(N)c3cc2c1	76.2% (active)
CCCOc1ccc(Cc2c(Cl)nc(SC)nc2NC)cc1	97.5% (active)
CCCC(=O)Nc1ccc2c(c1)nc(CCNC(=O)c1ccco1)n2C	-14.7%
Cc1ccsc1/C=N/Nc1ccc(Cl)nn1	65.5%
Cc1ccc(/C=N/NC(=O)CSc2ccccn2)o1	-0.26%
CCOc1cc(/C=C(\C#N)c2nc(-c3cccs3)c(NC(C)=O)s2)ccc1O	-1.5%
Cc1cccc(-c2noc(-c3ccc(F)cc3)n2)c1	12%
COc1cc(/C=N\Nc2nc(-c3cccs3)c(NC(C)=O)s2)ccc1O	-7.52%

SMILES	inhibition
FC(F)(F)c1cc(-c2ccco2)nc(N2CCOCC2)n1	101% (active)
Cc1c(C(=O)Nc2cccc(Cl)c2)cn2c(nc3ccccc32)c1C#N	104% (active)
CC(=O)NC(Cc1ccccc1)C(=O)NC1CCN(c2ncccc2[N+](=O)[O-])CC1 (stereo unspecified)	19.6%
Cc1ncn2cc(-c3ccc(Cl)cc3Cl)[nH]c(=O)c12	13.6%
O=C(CCc1ccccc1)NNc1ccc(F)cc1	4.92%
Cc1ccccc1Nc1c(-c2ccccc2)nc2ncccn12	1.44%
FC(F)(F)c1cc(C(F)(F)F)c2ccc(N3CCN(c4ccccc4)CC3)nc2n1	96.8% (active)
C#CCNc1nc(C(C)C)nc2c1nnn2Cc1ccccc1F	89.8% (active)
O=C(Nc1cc(C(F)(F)F)ccc1Cl)C(=O)N1CCCCC1	23.6%
CCn1cc(C(=O)NCC2COc3ccccc3O2)c2cc(OC)c(OC)cc2c1=O (stereo unspecified)	19.1%
CC(=O)NC(=S)Nc1ccc(NC(=S)NC(=O)c2ccc([N+](=O)[O-])cc2)cc1	-4.53%
O=C(Cc1csc(Nc2nc(=S)[nH]c3ccccc23)n1)NCCCN1CCN(c2cccc(Cl)c2)CC1	79.8% (active)
C=C(C)COc1ccc(-c2n[nH]c(C)c2-c2ccccc2OC)c(O)c1	105% (active)
O=C(CSc1ccccc1)Nc1nnc(/C=C/c2ccccc2)s1	88.6% (active)
CCC(C)(C)NC(=O)C(c1ccc(O)cc1)N(C(=O)Cn1nnc2ccccc21)c1ccc(NC(C)=O)cc1 (stereo unspecified)	4.95%
CCc1ccc(NC(=O)Cn2nc(C)c([N+](=O)[O-])c2C)cc1	14.9%
Cc1ccc(NC(=O)C(C)c2cccc(C(=O)c3ccccc3)c2)cc1 (stereo unspecified)	19.2%
CCC(C)NC(=O)c1c(N)n(/N=C/c2cccs2)c2nc3ccccc3nc12 (stereo unspecified)	67.4%
Clc1ccccc1CSc1nnc(-c2ccco2)c(-c2ccco2)n1	71.2% (active)
CCN(CC)CCn1c(N)c(S(=O)(=O)c2ccccc2)c2nc3ccccc3nc21	-7.46%
CCCC(=O)Nc1ccc(Cl)c(NC(=O)c2ccc(Br)o2)c1	40.2%
CCn1c(SCc2ccc(C)cc2)nnc1-c1nn(-c2ccccc2)ccc1=O	28.9%
CC1Cc2ccccc2N1S(=O)(=O)c1ccc(Cl)nc1 (stereo unspecified)	9.84%
Cc1ccccc1N1CCN(Cc2nc(Cc3ccccc3F)no2)CC1	-7.61%
C/C(=N\OCC(=O)O)c1ccc(Cl)cc1	-4.7%
O=C(Nc1ccccc1N1CCN(c2ccccc2)CC1)c1cccc(F)c1	44.2%

SMILES	inhibition
CC(C)(C)c1nc2ccccc2c(=O)n1N1C(=O)c2ccccc2C1=O	71.3% (active)
O=C(N/N=C/c1cccc([N+](=O)[O-])c1)c1ccncc1	5.76%
C=C(C)COc1ccc(-c2nc(N)ncc2-c2ccccc2OC)c(O)c1	7.39%
CCNc1nc(NCC)nc(N(C)n2cnnc2)n1	2.32%
COc1cc(OC)c(OC)cc1/C=N/Nc1ncnc2c1[nH]c1ccc(C)cc12	-33.8%
COc1cc2c(cc1/C=C1/NC(=O)N(c3ccccc3)C1=O)OCO2	-2.61%
CCOC(=O)C1=NN(c2ccc(Cl)cc2)/C(=C/C2=NCCc3cc(OC)c(OC)cc32)S1	-5.16%
O=C(NC(=O)c1cc(OCC(F)(F)F)ccc1OCC(F)(F)F)Nc1ccccc1	6.78%
Cn1nnc(NC(=S)NC(=O)c2ccccc2)n1	17.2%
COC(=O)C(C)Sc1nc2c(c(=O)n(C)c(=O)n2C)n1Cc1cccc(C)c1 (stereo unspecified)	11.8%
O=C(CNC(c1ccccc1)c1ccccc1)Nc1ccc(F)cc1	23.2%
C/C(=N\NC(=S)NC(C)C)c1ccc(C(C)(C)C)cc1	72.1% (active)
O=C(CC(=O)Nc1ccc(Cl)c(Cl)c1)N/N=C/c1ccc(O)cc1	23.4%
Cc1nnsc1C(=O)N/N=C/c1ccccc1Cl	-17.2%
CCO[C@@H]1OC(C(=O)NC2CC2)=C[C@H](C)[C@H]1CCCO	0.64%
O=C(CSc1ncn[nH]1)Nc1nc(-c2cccc([N+](=O)[O-])c2)cs1	7.63%
Cc1ccc(S(=O)(=O)N(C)C)cc1NC(=O)c1n[nH]c(=O)c2ccccc12	2.56%
CCOC(=O)c1sc2nc(CSc3ccccc3)[nH]c(=O)c2c1C	63.4%
CC(C)(C)c1cc(C(=O)NN)n(Cc2ccc(Cl)cc2Cl)n1	-7.9%
Cc1cc2cc(CN(Cc3cccs3)Cc3nnnn3CC3CCCO3)c(=O)[nH]c2cc1C (stereo unspecified)	20.8%
CN(C)S(=O)(=O)c1ccc(C(=O)NCC(C)(C)N2CCOCC2)cc1	-18.3%
CC(C)(C)NC(=O)NCc1ccco1	6.03%
COc1ccc(C(=O)C2CCCN(C(=O)c3cnsn3)C2)c(C)c1 (stereo unspecified)	1.06%
